# According to PubChem BioAssay:
# Unmarked numbers belong to inactive results. Some of the results follow. Active and inactive are the calls of the source.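 Rule for the calls, unless noted: active = inhibition above the hit cutoff set in the earlier primary screen (cut at about 27% in these data); inactive = the rest.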
# Legend:
# [1] = target: Bcl-2-like protein 1 (Homo sapiens) (UniProt Q07817); experiment: Bcl-xL inhibitors blocking Bim BH3 binding, confirmation, counter-screen for MCL1 inhibitor project, biochemical, fluorescence polarization (AID 2166;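 active = inhibition above a cutoff equal to the mean inhibition of all tested compounds plus 3 SD, cut at about 30% in these data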); details: GST-Bcl-xL / FITC-Bim BH3 peptide FP binding; at 10.9 µM; stronger effect = higher value
# [2] = target: Induced myeloid leukemia cell differentiation protein Mcl-1 (Homo sapiens) (UniProt Q07820); experiment: inhibitors of MCL1 binding to BIM-BH3, confirmation, biochemical, fluorescence polarization, triplicate (AID 2168;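 active = inhibition above the average of all tested compounds plus 3 SD, cut at about 40% in these data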;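 note: 0% = DMSO wells and 100% = unlabeled Bim-BH3 control peptide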); details: GST-MCL1 / FITC-Bim-BH3 fluorescence polarization; at 10.9 µM; stronger effect = higher value
# [3] = target: Nuclear receptor coactivator 3 (Homo sapiens) (UniProt Q9Y6Q9); experiment: SRC3 coactivator transcriptional activity inhibitors, confirmation, cell-based, luminescence, quadruplicate (AID 588792;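 active = mean inhibition over 43.08%, the solvent-only control mean plus 3 SD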;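 note: 0% = DMSO treated cells and 100% = gossypol at 36 µM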); details: HEK293 GAL4-SRC3 luciferase reporter, at 3.6 µM, stronger effect = higher value
# [4] = tested on: transactivating tegument protein VP16 (Human herpesvirus 1), Gal4-VP16 luciferase reporter; experiment: VP16 transactivation inhibitors, counter-screen for SRC3 inhibitor project, cell-based, luminescence, high throughput (AID 588794; in the data active = inhibition above about 30%); details: mammalian cells, VP16-driven luciferase reporter luminescence; at 3.6 µM; stronger effect = higher value
# [5] = target: Nuclear receptor coactivator 1 (Homo sapiens) (UniProt Q15788); experiment: SRC1 coactivator transcriptional activity inhibitors, confirmation, cell-based, luminescence, quadruplicate (AID 588820;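 active = mean inhibition above 46.68%, the untreated control wells mean plus 3 SD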;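 note: 0% = DMSO wells and 100% = gossypol 36 µM treated wells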); details: HEK293 GAL4-SRC1 luciferase reporter, at 3.6 µM, stronger effect = higher value
# [6] = VP16 transactivation inhibitors, counter-screen for SRC1 inhibitor project, cell-based, luminescence, high throughput (AID 588824; in the data active = inhibition above about 25%); details: cell-based VP16 transactivation luciferase luminescence; at 3.6 µM; stronger effect = higher value
# [7] = StAR promoter reporter inhibitors, counter-screen for LRH-1 inverse agonist project, cell-based, luminescence, high throughput (AID 651611; in the data active = inhibition above about 28%); details: StAR promoter luciferase reporter counterscreen, at 3.6 µM, stronger effect = higher value
# [8] = target: Nuclear receptor subfamily 5 group A member 2 (Homo sapiens) (UniProt O00482); experiment: LRH-1 (NR5A2) inverse agonists, retest, confirmation, cell-based, luminescence (AID 651613; in the data active = inhibition above about 42%;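 note: HEK293T cells co-transfected with LRH-1 and StAR promoter luciferase reporter; 0% = vehicle wells and 100% = parental cells lacking receptor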); details: cell-based LRH-1 luciferase reporter, inverse agonism; at 3.6 µM; stronger effect = higher value
# [9] = target: Steroidogenic factor 1 (Homo sapiens) (UniProt Q13285); experiment: SF1 (NR5A1) inverse agonists, counter-screen for LRH-1 inverse agonist project, cell-based, luminescence, high throughput (AID 651614; in the data active = inhibition above about 44%;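 note: cells cotransfected with StAR promoter reporter and SF1 expression vector; 0% = vehicle on cells with receptor and 100% = vehicle on cells lacking receptor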); details: cell-based SF1 luciferase reporter, at 3.6 µM, stronger effect = higher value
# [10] = VP16 transactivation reporter inhibitors, counter-screen for LRH-1 inverse agonist project, cell-based, luminescence, high throughput (AID 651615; in the data active = inhibition above about 33%); details: Gal4-VP16 luciferase reporter cells, at 3.6 µM, stronger effect = higher value
# [11] = target: Protein phosphatase methylesterase 1 (Homo sapiens) (UniProt Q9Y570); experiment: PME-1 inhibitor activity retest, confirmation, biochemical, fluorescence polarization, FP-Rh probe, triplicate (AID 2171); details: recombinant PME-1, FP-Rh probe fluorescence polarization; at 5.9 µM; stronger effect = higher value;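 note: 0% = enzyme with DMSO and 100% = wells lacking PME-1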
# [12] = target: Insulin-degrading enzyme (Homo sapiens) (UniProt P14735); experiment: human IDE inhibitors in live cells, confirmation, fluorescence polarization, HEK cells, FAbetaB substrate (AID 435028;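 active = mean inhibition across triplicate wells above the cutoff set by the earlier primary insulin-degrading enzyme screen, cut at about 16% in these data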;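 note: 0% = DMSO wells and 100% = 60 µM reference IDE inhibitor Ii1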); details: FAbetaB cleavage, at 5.59 µM, stronger effect = higher value
# [13] = cytotoxicity in HEK cells, cytotoxicity control for IDE inhibitor project, cell-based, luminescence (AID 449730; in the data active = inhibition above about 22%;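 note: 0% = vehicle wells and 100% = reference cytotoxic drug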); details: HEK293 cytotoxicity, ATP luminescence; at 5.59 µM; stronger effect = higher value
# [14] = target: Platelet-activating factor acetylhydrolase (Homo sapiens) (UniProt Q13093); experiment: pPAFAH (PLA2G7) enzyme inhibitors, confirmation, biochemical, fluorescence polarization, human (AID 463230;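 active = mean inhibition of the triplicate above the hit cutoff set for the earlier primary screen, cut at about 25% in these data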;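 note: 0% = enzyme with DMSO and 100% = wells lacking pPAFAH enzyme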); details: recombinant pPAFAH, FP-Rh probe fluorescence polarization; at 3.39 µM; stronger effect = higher value
# [15] = target: (Lyso)-N-acylphosphatidylethanolamine lipase (Mus musculus) (UniProt Q8VD66); experiment: ABHD4 inhibitors, retest, confirmation, biochemical, fluorescence polarization, mouse (AID 720658;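 active = mean inhibition across replicates above the hit cutoff set in the primary screen, cut at about 30% in these data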;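 note: 0% = wild-type ABHD4 with DMSO and 100% = catalytically dead S159A mutant with DMSO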); details: purified mABHD4, FP-Rh probe fluorescence polarization; at 8.92 µM; stronger effect = higher value
# [16] = target: Toll-like receptor 9 (Homo sapiens) (UniProt Q9NR96); experiment: TLR9-MyD88 association inhibitors, retest, confirmation, cell-based, CHO, BLA complementation, fluorescence, triplicate (AID 540250;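 active = mean inhibition across three repeats above about 21% taken from the earlier screen, limit read from the data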;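 note: blue over green emission ratio reports constitutive TLR9 MyD88 association via BLA complementation; 0% = DMSO vehicle wells and 100% = clavulanate BLA inhibitor wells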); details: CCF4 FRET ratio, at 4.98 µM, stronger effect = higher value
# [17] = beta-lactamase reporter inhibitors in CHO cells, artefact control for TLR9-MyD88 binding inhibitor project, cell-based, fluorescence (AID 540251;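 active = mean inhibition above a 50% cutoff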;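 note: counterscreen of TLR9-MyD88 hits on CMV-driven BLA in CHO-K1 cells; 0% = DMSO alone and 100% = clavulanate blocking BLA; higher means less blue over green ratio so more BLA blockade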); details: CHO-BLA cells, CCF4 FRET ratio, at 4.98 µM, stronger effect = higher value
# [18] = CHO cell viability loss – luminescence, single concentration, cytotoxicity control for TLR9-MyD88 binding inhibitor project (AID 588336; in the data active = inhibition above about 11%); details: TLR9-MyD88 CHO cells cytotoxicity, at 4.98 µM, stronger effect = higher value
# [19] = target: Receptor-interacting serine/threonine-protein kinase 2 (Homo sapiens) (UniProt O43353); experiment: NOD2-RIPK2 binding disruptors, retest, confirmation, fluorescence, CHO cells, BLA complementation, triplicate (AID 624370;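 active = mean inhibition across replicates above a set limit taken from the earlier primary screen, cut at about 21% in these data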;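 note: 0% = DMSO-only wells and the high end = clavulanate BLA-blocked wells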); details: CCF4 FRET, at 4.98 µM, stronger effect = higher value
# [20] = beta-lactamase reporter inhibitors in CHO cells, confirmation, artefact control for NOD2-RIPK2 interaction inhibitor project, cell-based, CHO-K1 CMV-bla, CCF4 FRET, fluorescence (AID 624371;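 active = mean inhibition above the low-control mean inhibition plus three low-control SD, cut at about 11% in these data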;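 note: 0% = DMSO only wells and 100% = clavulanate high control wells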); details: CCF4 FRET ratio, counterscreen, at 4.98 µM, stronger effect = higher value
# [21] = growth loss of phage-infected E. coli expressing H. pylori AddAB, confirmation, AddAB inhibitor project, absorbance, E. coli V3065, T4 phage, triplicate (AID 488942;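 active = mean inhibition above a set limit taken from the earlier primary screen, cut at about 13% in these data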;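 note: higher means less bacterial growth since AddAB block lets phage replicate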); details: OD, at 11.9 µM, stronger effect = higher value, T4 phage with gene 2 nonsense mutations
# [22] = growth loss of RecBCD+ E. coli with mutant T4 phage, counter-screen for AddAB inhibitor project, absorbance, V66 E. coli (AID 488955;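 active = mean inhibition above the mean of solvent-only control wells plus 3 SD, cut at about 4% in these data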;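 note: optical density read after an 18 h incubation at 37 °C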); details: OD growth, at 11.9 µM, stronger effect = higher value
# [23] = bacterial viability inhibition counter-screen, confirmation, counter-screen for AddAB inhibitor project, absorbance (AID 488956; in the data active = inhibition above about 25%); details: absorbance (AddAB counterscreen), at 11.9 µM, stronger effect = higher value
# [24] = growth loss of phage-infected RecBCD+ E. coli, confirmation, RecBCD inhibitor project, absorbance, E. coli V66, T4 gene 2 phage (AID 651982;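 active = mean inhibition over triplicates exceeding the hit threshold derived in the original primary screen, cut at about 11% in these data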); details: E. coli V66 + T4 2- phage, growth OD; at 11.9 µM; stronger effect = higher value
# [25] = E. coli viability inhibition, counter-screen for RecBCD inhibitor project, absorbance, high throughput (AID 651983; in the data active = inhibition above about 20%;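 note: E. coli strain V66 grown with compound alone and no phage infection; 0% = bacteria with DMSO vehicle only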); details: absorbance (OD) growth, at 11.9 µM, stronger effect = higher value
# [26] = growth loss of phage-infected AddAB-carrying E. coli, confirmation, counter-screen for RecBCD inhibitor project, absorbance, E. coli V3065, T4 phage (AID 651984;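 active = mean inhibition above the solvent-only control wells' mean plus 3 SD, cut at about 22% in these data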;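 note: higher means less bacterial growth from phage killing when AddAB is blocked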); details: E. coli expressing H. pylori AddAB + T4 phage, OD growth; at 11.9 µM; stronger effect = higher value; gene 2 mutant T4, recBCD-deleted host
# [27] = compounds interfering with TAMRA-BSA probe, counter-screen for TCR-CD3 interaction inhibitor project, biochemical, fluorescence, TAMRA-labeled BSA (AID 652035; in the data active = inhibition above about 23%;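 note: 0% = buffer low control and 100% = reference high control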); details: TAMRA-labeled BSA probe fluorescence counterscreen; at 9.4 µM; stronger effect = higher value
# [28] = tested on: T-cell receptor (TCR)-CD3 interaction, human; experiment: TCR-CD3 interaction inhibitors, retest, confirmation, biochemical, fluorescence, TAMRA-labeled TCR probe (AID 652036; in the data active = inhibition above about 19%); details: TAMRA-labeled TCR probe fluorescence binding assay; at 9.4 µM; stronger effect = higher value
# [29] = target: Protein-arginine deiminase type-4 (Homo sapiens) (UniProt Q9UM07); experiment: human PAD4 inhibitors, confirmation, biochemical, fluorescence polarization (AID 488796;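 active = mean inhibition across replicates above the hit cutoff set by the earlier primary screen, cut at about 15% in these data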;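 note: inhibitors block active-site labeling by the probe so polarization falls; 0% = PAD4 with probe and DMSO and 100% = probe without PAD4 enzyme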); details: recombinant PAD4, RCA probe fluorescence polarization; at 6.36 µM; stronger effect = higher value
# [30] = target: Oxysterols receptor LXR-beta (Homo sapiens) (UniProt P55055); experiment: LXR agonists, Gal4 luciferase reporter, confirmation, counter-screen for hcDAF-12 agonist project, cell-based, luminescence, HEK293, H. contortus campaign (AID 743027;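 active = mean percent activation of the reporter above a cutoff set as the average over tested compounds plus their standard deviation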); details: HEK293 Gal4-LXR tk-luc reporter, 24 h, at 6.8 µM, stronger effect = higher value, normalized: DMSO 0%, positive control 100%
# [31] = tested on: Nuclear hormone receptor DAF-12 (Haemonchus contortus); experiment: H. contortus DAF-12 receptor agonists, confirmation, cell-based, luminescence, HEK293, lit1-tk-luc, triplicate (AID 743032;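 active = mean activation across triplicate tests above the threshold derived from the earlier primary screen, cut at about 5.5% in these data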;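 note: 0% = DMSO only wells and 100% = 3 µM Δ7-dafachronic acid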); details: HEK293 hcDAF-12 lit1-tk-luc reporter, at 6.8 µM, stronger effect = higher value, % of Δ7-dafachronic acid response
# Chain of Protein-arginine deiminase type-4 (Homo sapiens) (Q9UM07 whole entry, looked up, the tested form may be a part): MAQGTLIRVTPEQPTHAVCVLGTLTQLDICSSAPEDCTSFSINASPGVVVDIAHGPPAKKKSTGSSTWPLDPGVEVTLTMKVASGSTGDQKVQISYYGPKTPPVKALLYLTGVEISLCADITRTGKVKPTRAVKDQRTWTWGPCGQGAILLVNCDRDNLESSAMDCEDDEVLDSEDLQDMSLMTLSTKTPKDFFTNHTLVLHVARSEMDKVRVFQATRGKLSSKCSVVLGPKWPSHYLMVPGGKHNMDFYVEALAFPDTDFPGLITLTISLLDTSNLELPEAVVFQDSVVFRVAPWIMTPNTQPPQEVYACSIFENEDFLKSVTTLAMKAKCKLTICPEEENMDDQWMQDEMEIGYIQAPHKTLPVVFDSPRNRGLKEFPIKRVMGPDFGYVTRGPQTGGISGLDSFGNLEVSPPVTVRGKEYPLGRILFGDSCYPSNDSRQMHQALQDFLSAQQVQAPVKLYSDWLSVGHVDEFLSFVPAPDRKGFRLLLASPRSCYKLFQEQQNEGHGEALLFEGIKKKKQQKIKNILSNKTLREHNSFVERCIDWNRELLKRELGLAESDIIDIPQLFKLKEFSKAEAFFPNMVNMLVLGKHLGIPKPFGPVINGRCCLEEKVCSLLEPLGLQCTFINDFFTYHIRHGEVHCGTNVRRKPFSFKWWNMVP
# Chain of Protein phosphatase methylesterase 1 (Homo sapiens) (Q9Y570 whole entry, looked up): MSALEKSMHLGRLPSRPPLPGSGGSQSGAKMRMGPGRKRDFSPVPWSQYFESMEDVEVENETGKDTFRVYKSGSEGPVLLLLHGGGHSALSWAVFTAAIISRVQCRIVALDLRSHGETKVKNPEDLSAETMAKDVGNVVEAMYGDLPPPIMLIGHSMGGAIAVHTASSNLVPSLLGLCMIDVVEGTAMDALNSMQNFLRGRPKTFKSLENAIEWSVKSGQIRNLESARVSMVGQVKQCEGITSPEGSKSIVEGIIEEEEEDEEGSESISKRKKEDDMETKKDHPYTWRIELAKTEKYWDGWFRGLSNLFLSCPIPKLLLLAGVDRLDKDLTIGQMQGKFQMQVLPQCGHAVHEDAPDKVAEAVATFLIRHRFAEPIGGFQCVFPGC
# Chain of Induced myeloid leukemia cell differentiation protein Mcl-1 (Homo sapiens) (Q07820 whole entry, looked up, the tested form may be a part): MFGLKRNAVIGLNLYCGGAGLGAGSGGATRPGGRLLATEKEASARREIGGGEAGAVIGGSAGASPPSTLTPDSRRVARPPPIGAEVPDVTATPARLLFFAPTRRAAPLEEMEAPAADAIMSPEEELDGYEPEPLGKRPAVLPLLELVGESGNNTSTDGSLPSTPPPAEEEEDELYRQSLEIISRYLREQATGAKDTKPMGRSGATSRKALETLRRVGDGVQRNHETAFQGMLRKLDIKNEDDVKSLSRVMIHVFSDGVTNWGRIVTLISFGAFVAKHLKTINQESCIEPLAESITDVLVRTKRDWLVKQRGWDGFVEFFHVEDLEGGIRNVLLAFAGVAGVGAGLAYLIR
# Chain of Bcl-2-like protein 1 (Homo sapiens) (Q07817 whole entry, looked up): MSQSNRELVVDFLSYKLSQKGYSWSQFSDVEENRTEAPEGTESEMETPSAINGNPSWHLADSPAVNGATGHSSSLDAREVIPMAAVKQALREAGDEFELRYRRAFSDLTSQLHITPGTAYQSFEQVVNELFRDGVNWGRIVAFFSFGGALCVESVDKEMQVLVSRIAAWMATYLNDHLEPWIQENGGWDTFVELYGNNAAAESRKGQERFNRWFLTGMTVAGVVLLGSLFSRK
# Chain of Steroidogenic factor 1 (Homo sapiens) (Q13285 whole entry, looked up, the tested form may be a part): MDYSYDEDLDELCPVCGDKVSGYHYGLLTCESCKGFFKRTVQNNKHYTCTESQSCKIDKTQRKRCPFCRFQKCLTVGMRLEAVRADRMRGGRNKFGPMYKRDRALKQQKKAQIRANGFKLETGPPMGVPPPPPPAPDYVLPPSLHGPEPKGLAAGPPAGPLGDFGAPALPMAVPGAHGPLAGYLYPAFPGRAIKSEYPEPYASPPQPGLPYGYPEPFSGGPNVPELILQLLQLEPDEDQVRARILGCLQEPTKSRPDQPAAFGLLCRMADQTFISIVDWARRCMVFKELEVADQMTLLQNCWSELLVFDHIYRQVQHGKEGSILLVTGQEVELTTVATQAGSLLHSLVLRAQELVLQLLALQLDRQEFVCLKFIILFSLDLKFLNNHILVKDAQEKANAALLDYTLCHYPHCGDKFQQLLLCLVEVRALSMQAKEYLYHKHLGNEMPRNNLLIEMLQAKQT
# Chain of Platelet-activating factor acetylhydrolase (Homo sapiens) (Q13093 whole entry, looked up): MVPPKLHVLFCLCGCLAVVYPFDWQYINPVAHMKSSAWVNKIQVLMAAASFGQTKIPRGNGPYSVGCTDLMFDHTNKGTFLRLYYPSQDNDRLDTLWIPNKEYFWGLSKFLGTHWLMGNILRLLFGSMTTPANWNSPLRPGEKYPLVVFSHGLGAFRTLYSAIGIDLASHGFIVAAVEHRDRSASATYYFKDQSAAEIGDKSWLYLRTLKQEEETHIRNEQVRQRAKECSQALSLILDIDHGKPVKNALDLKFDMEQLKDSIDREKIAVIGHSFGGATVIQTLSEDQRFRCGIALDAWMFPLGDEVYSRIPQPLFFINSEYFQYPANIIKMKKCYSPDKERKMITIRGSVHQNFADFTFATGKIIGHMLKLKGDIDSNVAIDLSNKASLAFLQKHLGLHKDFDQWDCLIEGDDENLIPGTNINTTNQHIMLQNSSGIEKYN
# Chain of Insulin-degrading enzyme (Homo sapiens) (P14735 whole entry, looked up): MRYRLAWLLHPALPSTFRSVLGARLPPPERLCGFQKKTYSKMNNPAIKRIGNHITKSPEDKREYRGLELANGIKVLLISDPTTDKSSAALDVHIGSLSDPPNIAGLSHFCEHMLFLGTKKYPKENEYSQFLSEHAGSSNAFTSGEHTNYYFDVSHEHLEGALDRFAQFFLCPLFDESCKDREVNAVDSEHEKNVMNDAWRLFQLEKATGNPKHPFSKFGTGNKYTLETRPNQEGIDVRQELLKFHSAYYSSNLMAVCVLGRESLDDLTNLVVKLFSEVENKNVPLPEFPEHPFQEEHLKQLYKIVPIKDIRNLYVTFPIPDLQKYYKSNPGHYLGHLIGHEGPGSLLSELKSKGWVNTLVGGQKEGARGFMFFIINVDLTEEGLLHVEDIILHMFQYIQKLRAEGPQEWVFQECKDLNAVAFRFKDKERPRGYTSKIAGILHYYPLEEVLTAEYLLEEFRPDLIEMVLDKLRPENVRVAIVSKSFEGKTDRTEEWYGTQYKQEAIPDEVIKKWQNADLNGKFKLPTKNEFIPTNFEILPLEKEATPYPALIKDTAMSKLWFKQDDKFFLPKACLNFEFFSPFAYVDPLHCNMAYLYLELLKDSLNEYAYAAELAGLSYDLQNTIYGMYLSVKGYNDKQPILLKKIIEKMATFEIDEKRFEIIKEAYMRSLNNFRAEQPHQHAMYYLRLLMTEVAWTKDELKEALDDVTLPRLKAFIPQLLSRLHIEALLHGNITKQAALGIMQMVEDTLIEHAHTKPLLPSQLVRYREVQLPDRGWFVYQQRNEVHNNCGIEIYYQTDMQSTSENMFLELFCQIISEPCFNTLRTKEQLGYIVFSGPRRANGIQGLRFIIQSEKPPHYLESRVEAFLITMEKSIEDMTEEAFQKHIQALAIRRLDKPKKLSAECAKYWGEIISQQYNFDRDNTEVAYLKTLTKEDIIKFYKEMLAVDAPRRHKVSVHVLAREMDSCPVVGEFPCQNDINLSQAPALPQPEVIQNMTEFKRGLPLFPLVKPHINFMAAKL
# Chain of Oxysterols receptor LXR-beta (Homo sapiens) (P55055 whole entry, looked up, the tested form may be a part): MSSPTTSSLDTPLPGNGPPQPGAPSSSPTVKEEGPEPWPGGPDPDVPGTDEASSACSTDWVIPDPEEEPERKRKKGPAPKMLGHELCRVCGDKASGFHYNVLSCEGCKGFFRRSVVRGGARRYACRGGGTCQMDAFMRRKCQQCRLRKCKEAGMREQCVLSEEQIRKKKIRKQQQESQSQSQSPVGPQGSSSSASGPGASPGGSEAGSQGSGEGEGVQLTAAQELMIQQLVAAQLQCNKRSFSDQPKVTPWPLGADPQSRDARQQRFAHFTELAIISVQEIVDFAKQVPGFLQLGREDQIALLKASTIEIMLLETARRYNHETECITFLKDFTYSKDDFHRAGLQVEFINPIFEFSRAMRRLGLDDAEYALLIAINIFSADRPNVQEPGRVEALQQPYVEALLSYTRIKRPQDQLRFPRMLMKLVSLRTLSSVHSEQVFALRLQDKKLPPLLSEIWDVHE
# Chain of Nuclear receptor subfamily 5 group A member 2 (Homo sapiens) (O00482 whole entry, looked up): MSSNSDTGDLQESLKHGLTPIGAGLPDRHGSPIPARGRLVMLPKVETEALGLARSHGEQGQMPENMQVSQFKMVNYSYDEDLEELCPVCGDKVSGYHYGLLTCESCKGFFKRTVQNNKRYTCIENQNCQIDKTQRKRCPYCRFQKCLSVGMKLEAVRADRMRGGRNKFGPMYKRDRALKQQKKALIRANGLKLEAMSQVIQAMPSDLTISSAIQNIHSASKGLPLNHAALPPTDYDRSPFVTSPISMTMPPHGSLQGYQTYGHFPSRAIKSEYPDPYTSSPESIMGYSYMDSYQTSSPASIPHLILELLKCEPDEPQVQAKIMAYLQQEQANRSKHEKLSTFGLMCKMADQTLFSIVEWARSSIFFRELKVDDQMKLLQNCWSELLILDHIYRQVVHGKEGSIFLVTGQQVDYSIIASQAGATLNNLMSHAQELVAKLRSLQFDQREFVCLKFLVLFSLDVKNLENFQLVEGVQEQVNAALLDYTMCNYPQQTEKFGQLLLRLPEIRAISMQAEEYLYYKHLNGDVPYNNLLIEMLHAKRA
# Chain of (Lyso)-N-acylphosphatidylethanolamine lipase (Mus musculus) (Q8VD66 whole entry, looked up): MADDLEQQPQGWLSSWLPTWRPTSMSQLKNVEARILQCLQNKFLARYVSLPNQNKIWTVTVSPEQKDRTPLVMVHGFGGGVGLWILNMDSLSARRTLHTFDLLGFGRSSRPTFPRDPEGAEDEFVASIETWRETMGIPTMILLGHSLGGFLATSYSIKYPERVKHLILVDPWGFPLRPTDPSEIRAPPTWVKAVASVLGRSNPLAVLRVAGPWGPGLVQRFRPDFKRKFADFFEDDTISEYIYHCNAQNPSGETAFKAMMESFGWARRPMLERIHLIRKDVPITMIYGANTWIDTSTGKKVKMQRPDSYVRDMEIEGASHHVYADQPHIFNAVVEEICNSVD
smiles,measurement,setting,value
Cc1cccn2c(=O)c3cc(C(=O)NCCN4CCOCC4)c(=N)n(Cc4cccnc4)c3nc12,inhibition,[1],55.8% (active)
same,inhibition,[2],65.7% (active)
same,inhibition,[3],22.5%
same,inhibition,[4],20.1%
same,inhibition,[5],24.4%
same,inhibition,[6],17.3%
same,inhibition,[7],21.2%
same,inhibition,[8],57.8% (active)
same,inhibition,[9],49.1% (active)
same,inhibition,[10],28.6%
O=S(=O)(Nc1cc2nc3ccccc3nc2n1Cc1ccccc1)c1ccc(Cl)cc1,inhibition,[11],42.4% (active)
Cc1cc2nc3c(=O)n(Cc4ccccc4)c(=O)[nH]c3nc2cc1N,inhibition,[1],198% (active)
same,inhibition,[12],66.8% (active)
same,inhibition,[13],8.2%
same,inhibition,[14],29.3% (active)
same,inhibition,[15],82.2% (active)
COc1ccc(Nc2nc(-c3cccnc3)nc3ccccc23)cn1,inhibition,[1],90.3% (active)
same,inhibition,[2],114% (active)
same,inhibition,[7],28.2% (active)
same,inhibition,[8],43.9% (active)
same,inhibition,[9],53.2% (active)
same,inhibition,[10],-10.3%
O=C(OCCN(C1=NS(=O)(=O)c2ccccc21)c1ccc(Cl)cc1)c1ccco1,inhibition,[11],20.6%
CCOC(=O)c1c(C)[nH]c(C2=NNC(=Nc3ccc(OCC)cc3)SC2)c1C,inhibition,[11],18.9%
COc1ccc(OC)c(N2C(=O)CC(Cc3ccc(C)cc3)C2=O)c1 (stereo not given),inhibition,[11],0.52%
Nc1cccc2c1C(=O)N(Cc1nnc(-c3ccccc3Br)o1)C2=O,inhibition,[1],51.2% (active)
same,inhibition,[2],69% (active)
same,inhibition,[16],16.4%
same,inhibition,[17],19.9%
same,inhibition,[18],3.2%
same,inhibition,[19],37.4% (active)
same,inhibition,[20],41.6% (active)
COc1ccc(NC(=O)Nc2cccc([N+](=O)[O-])c2)cc1Cl,inhibition,[11],2.05%
Cc1ccc(N=Cc2nc(/C=C/c3cccc([N+](=O)[O-])c3)oc2O)cc1,inhibition,[11],30.2% (active)
COc1ccc(N2CC(C(=O)NCCN3C(=O)S/C(=C\c4cccnc4)C3=O)CC2=O)c(OC)c1 (stereo not given),inhibition,[1],-1.58%
same,inhibition,[2],-8.97%
same,inhibition,[14],0.49%
C=C1c2c(Cl)ccc(O)c2C(O)=C2C(=O)[C@]3(O)C(O)=C(C(N)=O)C(=O)[C@@H](N(C)C)[C@@H]3[C@@H](O)C12 (stereo not given in full),inhibition,[1],37.7% (active)
same,inhibition,[2],79% (active)
same,inhibition,[21],102% (active)
same,inhibition,[22],101% (active)
same,inhibition,[23],104% (active)
same,inhibition,[24],102% (active)
same,inhibition,[25],105% (active)
same,inhibition,[26],104% (active)
same,inhibition,[27],-9.22%
same,inhibition,[28],20.7% (active)
COc1ccc(O)c(/C=N/Nc2nc(C)cc(-c3ccccc3)n2)c1,inhibition,[11],39% (active)
COc1ccc(-c2cc(-c3c(O)c(OC)c4occc4c3OC)[nH]n2)cc1,inhibition,[11],19.9%
COc1ccc(/C=N/NC(=O)c2cc3c(OC)ccc(OC)c3[nH]2)cc1O,inhibition,[11],37.8% (active)
O=C1C(CSCc2ccccc2)NC(=S)N1c1ccccc1 (stereo not given),inhibition,[11],5.6%
O=C(c1sc2ccccc2c1Cl)N1CCN(c2ncccn2)CC1,inhibition,[11],24.4%
COc1ncnc2c1N=C1CC(C)(C)CC(N)=C1S2,inhibition,[1],144% (active)
same,inhibition,[2],181% (active)
same,inhibition,[29],24.1% (active)
Cc1cc(C)c(/C=C2\C(=O)Nc3ccccc32)[nH]1,inhibition,[1],147% (active)
same,inhibition,[2],168% (active)
same,inhibition,[12],83.6% (active)
same,inhibition,[13],5.65%
same,activation,[30],0.33%
same,activation,[31],7.13% (active)
Nc1cc(N)cc(-c2nc3ccccc3[nH]2)c1,inhibition,[11],3.51%
Cc1nn(C(=O)c2ccoc2C)c(N)c1-c1ccccc1,inhibition,[1],1.59%
same,inhibition,[2],-8.2%
same,inhibition,[29],1.71%
same,activation,[30],0.39%
same,activation,[31],2.6%
Cc1nn(Cc2ccccc2)c(C)c1CNC(=O)c1ccc(F)c(S(=O)(=O)N2CCOCC2)c1,inhibition,[1],9.04%
same,inhibition,[2],4.37%
same,inhibition,[29],3.62%
COc1ccc(NS(=O)(=O)c2ccc(N/N=C(\C)c3ccncc3)c([N+](=O)[O-])c2)cc1,inhibition,[11],26.3% (active)
CC12CCC(C(=O)N(NC(=O)c3ccccc3O)C1=O)C2(C)C (stereo not given),inhibition,[1],10.1%
same,inhibition,[2],41.1% (active)
same,inhibition,[27],23.1% (active)
same,inhibition,[28],30% (active)
